# High-throughput results (PubChem)
# This is a sample that favours compounds with a hit; in the whole collection about 18% have one here.
# IL-1B inflam inh – blocks inflammasome-driven IL-1 beta release. THP-1 LPS/ATP IL-1B secretion, AlphaLISA, 16 h; active compounds read low. activity change, % at 57.5 µM. 360,000 compounds, 4.7% hits. AID 743279; in the data active = activity change below about -50%; inconclusive = mostly about -30% to -49%
#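 THP-1 cells pretreated 1 hr with compounds (up to 57.5 uM final), then stimulated with LPS (250 ng/mL final) plus ATP (1.25 mM final); secreted IL-1B measured by AlphaLISA after 16 hr, decreased signal indicating inhibition.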
# DT40 TDP1 CPT – DT40-hTDP1 cell growth loss with CPT; 420,000 compounds, 12% hits; chicken DT40 Tdp1-/-;hTDP1 cells + 20 nM CPT, ATP luminescence, 48 h; Potency, µM (highest dose often 46.2 µM), hits mostly inhibitors; also: nearly all actives have a fitted effect of over 55% in size
#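 Chicken DT40 Tdp1-/- cells complemented with human TDP1, 400 cells/well, exposed to compounds plus 20 nM camptothecin for at least 48 h at 37 C; viability read as ATP content by CellTiter-Glo luminescence.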
# CtBP-E1A inh – CtBP/E1A binding inhibition | AlphaScreen GST-E1A/His-CtBP binding, 1536-well; active compounds read low | 340,000 compounds, 0.49% hits | AID 651724 | activity change, % (test concentration not listed); in the data active = activity change below about -65%; inconclusive = mostly about -30% to -63%
#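 Steps: dispense buffer (Tris pH 8.0, NaCl 300 mM, TCEP 1 mM, BSA, Tween 20); add 5X protein mix (GST-E1A, His-CtBP, 125 nM each); pin 23 nL compound; 2 h at 37 °C, dark; add 5X beads (50 ug/mL); 1 h; read.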
# TDP1 cell noCPT – qHTS for Inhibitors of human tyrosyl-DNA phosphodiesterase 1 (TDP1): qHTS in cells in absence of CPT; DT40 Tdp1-/- hTDP1 cells, no CPT, ATP luminescence, 48 h; Potency, µM (highest dose often 46.2 µM), actives largely listed as inhibitors; 420,000 compounds, 15% hits; AID 686978, 2013; also: nearly all actives have a fitted effect of over 55% in size
#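 Readout: luminescence from CellTiter-Glo after 30 min in the dark at RT. Cells: DT40 Tdp1-/- with stable hTDP1, 400/well. Exposure: compounds alone, ≥48 hr, 37 °C.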
# TDP1 inh – inhibitors of human tyrosyl-DNA phosphodiesterase TDP1. 350,000 compounds, 0.28% hits. AID 485290. Q9NUW8. recombinant TDP1, AlphaScreen DNA substrate cleavage. Potency, µM (titrated, usually from 130 µM), usual class: inhibitors; also: nearly all actives have a fitted effect of over 40% in size
#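 Compounds were preincubated with Tdp1 (1 nM final) for 15 min at room temperature before substrate (15 nM final) started a 5 min reaction; beads (10 ug/ml final) were then added for 10 min before AlphaScreen detection.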
# Six1-Eya2 blk – blocks human Six1 binding to Eya2 | Q15475+O00167 | AlphaScreen GST-Six1/His-Eya2 binding, biochemical; active compounds read low | activity change, % (concentration not given with the values) | 360,000 compounds, 0.56% hits | AID 651725; in the data active = activity change below about -65%; inconclusive = mostly about -30% to -63%
# Target sequence (O00167 whole entry, looked up): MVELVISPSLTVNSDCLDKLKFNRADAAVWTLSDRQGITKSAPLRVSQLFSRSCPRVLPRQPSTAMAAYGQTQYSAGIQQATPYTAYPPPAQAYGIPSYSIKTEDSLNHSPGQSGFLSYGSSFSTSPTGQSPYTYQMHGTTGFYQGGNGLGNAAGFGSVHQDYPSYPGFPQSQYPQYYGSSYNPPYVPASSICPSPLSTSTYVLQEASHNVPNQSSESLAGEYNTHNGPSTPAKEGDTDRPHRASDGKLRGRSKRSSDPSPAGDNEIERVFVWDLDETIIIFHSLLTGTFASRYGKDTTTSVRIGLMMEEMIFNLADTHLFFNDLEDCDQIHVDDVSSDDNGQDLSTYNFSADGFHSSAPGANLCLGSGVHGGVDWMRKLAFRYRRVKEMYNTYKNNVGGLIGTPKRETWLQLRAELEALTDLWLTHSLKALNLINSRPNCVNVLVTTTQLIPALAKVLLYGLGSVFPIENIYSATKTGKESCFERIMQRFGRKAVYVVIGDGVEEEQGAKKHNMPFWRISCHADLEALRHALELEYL
# Target sequence (Q15475 whole entry, looked up): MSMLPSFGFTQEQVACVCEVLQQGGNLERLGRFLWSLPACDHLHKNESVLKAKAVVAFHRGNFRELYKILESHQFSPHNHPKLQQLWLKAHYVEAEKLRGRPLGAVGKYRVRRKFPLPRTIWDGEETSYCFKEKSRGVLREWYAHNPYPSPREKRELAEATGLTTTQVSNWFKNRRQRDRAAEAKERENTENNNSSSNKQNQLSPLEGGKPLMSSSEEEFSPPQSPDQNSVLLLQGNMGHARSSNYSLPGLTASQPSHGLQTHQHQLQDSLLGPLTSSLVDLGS
#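 AlphaScreen luminescence read after one hour at 37 °C in darkness. Pin-transferred compounds met GST-Six1 and His-Eya2 protein (5X stock 250 nM/500 nM) plus glutathione donor and Ni-chelate acceptor beads (5X, 50 ug/mL).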
# Hits are given with their value; 0 = inactive; ? = inconclusive; - = no result given; [ ] = remark or other dose. Unless noted, calls follow the shape of the dose curve; as a rule, active = well fitted curve in the direction sought with a large enough effect; inconclusive = small, poorly fitted or top-dose-only effect, or another doubt; inactive = no such curve, though single readings can be large; an effect the other way counts as inactive or inconclusive.
SMILES,IL-1B inflam inh,DT40 TDP1 CPT,CtBP-E1A inh,TDP1 cell noCPT,TDP1 inh,Six1-Eya2 blk
Cc1ccc(C)c(OCc2nnc(SCC(=O)NC(=O)NCc3ccco3)o2)c1,0,0,0,0,0,0
COC(=O)C1=C(c2ccccc2)c2ccccc2S(=O)(=O)N1CC(=O)Nc1cc(C)ccc1C,-,0,-,?,0,-
CC1CCCC(NC(=O)CCCn2c(=S)[nH]c3ccccc3c2=O)C1C (centres undefined),0,0,0,0,0,0
CC(CCc1ccc(O)cc1)NC(c1ccccc1)c1ccc(Cl)cc1 (centres undefined),-100,?,0,?,0,0
COc1cc(OC)cc(-c2c(C#Cc3ccsc3)c3cc(-c4ccc5cc[nH]c5c4)ccc3n2C)c1,0,?,-,?,0,0
Cc1ccc(C)c(Cn2c(C3CC(=O)N(c4ccccc4C)C3)nc3ccccc32)c1 (centres undefined),-,23µM,-,21µM,0,-
CC1(C)CCC[C@]2(C)C(CS(=O)c3ccccc3)=C(C=O)CC[C@@H]12 (some centres undefined),?,?,0,20.6µM,-,0
Cc1ccsc1C(C(=O)NCc1ccccc1)N(C(=O)c1csnn1)c1ccccc1 (centres undefined),0,0,0,?,0,0
COc1ccccc1Cc1nc2ccccc2nc1SCC(=O)N1CCC(C)CC1,-,16µM,-,9.2µM,0,-
Cn1c(=O)c2c(nc(CN3CCc4ccccc4C3)n2CCCO)n(C)c1=O,0,0,0,?,0,0
O=[N+]([O-])c1nn(-c2ccccc2)n(O)c1=NCCc1ccccc1,0,6.5µM,?,15µM,0,?
OCCNc1ncnc2c1ncn2[C@H]1CN(Cc2ccncc2)C[C@@H](CO)O1,-89,0,0,0,-,0
O=C1c2cccc(OCC(=O)N3CCCc4ccccc43)c2CCN1Cc1ccc(Br)cc1,0,18µM,0,18µM,0,0
Cc1ccc2c(c1)nnn2C1CCN(CC(=O)N2CCN(c3ccc(F)cc3)CC2)CC1,0,16µM,0,26µM,0,0
O=C(/C=C/c1ccccc1[N+](=O)[O-])c1ccc(F)cc1,?,13µM,0,18.4µM,0,0
COc1ccc(NC(=O)c2cc(-c3ccccc3)on2)cc1,0,0,-,0,-,0
Cc1nc2c(C(=O)NCCC(C)C)cnn2c(C)c1Cc1c(F)cccc1Cl,-,20.6µM,-,23.1µM,0,-
O=C1CC(C(=O)N2CCOCC2)C2(CCCCC2)O1 (centres undefined),0,0,0,0,0,0
CC(=O)C1=CCC(c2ccccc2)N(S(=O)(=O)c2ccccc2)C1 (centres undefined),0,29µM,0,18µM,-,0
COc1cc(/C=C/C(=O)OCC(=O)NCc2ccccc2OC)ccc1O,0,?,0,0,-,0
CSc1ccc(CN(C)CCc2ccccn2)cc1,0,0,-,?,-,0
O=[N+]([O-])c1ccc(/C=N/NC(=S)Nc2ccccc2F)o1,0,0,?,?,0,0
O=C(OCC(=O)N1CCN(S(=O)(=O)c2ccccc2)CC1)c1ccc([N+](=O)[O-])o1,0,0,0,0,0,0
CCc1cc2ccccc2nc1Cl,0,0,0,0,0,0
COc1ccc(NC(=O)CN(C)C(=O)c2ccccc2CCc2ccccc2)cc1,-52,0,0,0,0,0
SMILES,IL-1B inflam inh,DT40 TDP1 CPT,CtBP-E1A inh,TDP1 cell noCPT,TDP1 inh,Six1-Eya2 blk
O=C(NCc1ccco1)c1ccccc1,0,0,0,0,0,0
Cc1ccccc1Cn1c(=N)n(CC(O)c2ccco2)c2ccccc21 (centres undefined),-77,18µM,0,15µM,0,0
Cc1ccc(-c2cc(C(=O)N3N=C(C(F)F)CC3(O)C(F)F)c3ccccc3n2)cc1C (centres undefined),-71,18µM,0,?,0,0
Cc1c(C(=O)OCC(=O)NC(=O)NC2CCCCC2)cccc1[N+](=O)[O-],-67,?,0,?,0,0
CCCCCC(=O)N/N=C/c1ccc([N+](=O)[O-])o1,0,11.2µM,0,?,0,0
OCc1cccc(-c2cnc3c(Nc4cccc(OC(F)(F)C(F)F)c4)nccn23)c1,0,?,0,16µM,-,0
Cc1oc2ncnc(N3CCOCC3)c2c1C(=O)Nc1ccc(Br)cc1F,-,0,-,0,0,-
COc1ccc(N2CCN(C(=O)c3ccc(N4C(=O)NC5CC4(C)Oc4ccccc45)cc3)CC2)cc1 (centres undefined),?,29.1µM,0,?,0,0
CCN1CCc2c(OCC(=O)N3CCCc4ccccc43)cccc2C1=O,0,0,0,0,0,0
CCc1cc(=O)oc2c(C)c(OCC(=O)N3CCCc4ccccc43)ccc12,0,18µM,0,?,0,0
Cc1occc1C(=O)N1CCCC(Nc2ccc(F)c(F)c2)C1 (centres undefined),0,0,0,0,0,0
Cc1ccc(O)c(NC(=O)c2cccc(S(=O)(=O)N3CCCCC3)c2)c1,0,?,0,?,0,0
COc1ccccc1NC(=O)C(=O)NCC1COc2ccccc2O1 (centres undefined),0,0,0,0.56µM,0,0
CCn1c(SC(=O)NC2CCCCC2)nnc1-c1cccs1,0,20.6µM,0,23.1µM,?,0
CO/N=C(\C)C(Cc1ccc(Cl)nc1)Cc1ccc(Cl)nc1,0,0,0,0,-,0
CN(C)c1ccc(/C=C/c2ccnc3c(O)ccc(O)c23)cc1,-,0,-,0,-,-
C=C(C)Cn1c(CCCNC(=O)C(C)(C)C)nc2ccccc21,0,16.4µM,0,23.1µM,0,0
CC(C)NC(=O)c1ccc(CONC(=O)OCc2ccccc2)cc1,0,0,0,?,-,0
COc1ccc(N2CCN(C(=O)c3ccc4c(c3)N(Cc3cccc(Cl)c3)C(=O)c3ccccc3S4(=O)=O)CC2)cc1,-,0,-,0,0,-
COc1ccccc1Nc1nn2c(=O)c3ccc(C(=O)NCCc4ccccc4)cc3nc2s1,-,2.3µM,-,2.9µM,0,-
CC1CCc2[nH]c3ccc(C(=O)N4CCCC(C(F)(F)F)C4)cc3c2C1 (centres undefined),-62,?,0,16µM,0,0
